Our source for the phenotypically active values is the supplement of paper PMC7411054.

Where a name gives a salt, the structure may show the parent alone.

The first assay deals with A549-GM130-SQSTM1. The assay can be described thus: phenotypically active (imaging signature differs from DMSO and reproducible) at any of 0.3-9 uM (binary (1 = active, 0 = inactive)); higher = active. To be noted: treatment time: 24 h. A digest of the protocol: (§1)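 Two criteria together defined phenotypic activity: deviation and reproducibility. Deviation meant ≥3 of 4 wells beyond the 95th percentile of Euclidean distances in solvent control wells, and reproducibility meant a median replicate Pearson correlation above the 95th percentile of non-replicates. Wells had been treated for 24 h at 0.3, 1, 3 or 9 µM in fifteen gene-edited A549, HepG2 and WPMY1 reporter lines before live imaging.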
Turning to `CN1C(=O)CC(C)(c2ccccc2)C1=O` (stereo not drawn) [methsuximide], the phenotypically active is 0 (inactive).

Consider `O=C(NCCO)c1cc(C(=O)NCCO)cc(C(=O)NCCO)c1`, for which the phenotypically active is 0 (inactive).

For the compound `CO[C@H]1C=CO[C@@]2(C)Oc3c(C)c(O)c4c(O)c(c5c(nc6cc(C)ccn65)c4c3C2=O)NC(=O)C(C)=CC=C[C@H](C)[C@H](O)[C@@H](C)[C@@H](O)[C@@H](C)[C@H](OC(C)=O)[C@@H]1C` [Rifaximin], the phenotypically active is 0 (inactive).

For `N#Cc1ccc(C(c2ccc(C#N)cc2)n2cncn2)cc1` [Letrozole], the phenotypically active was 0 (inactive).

For the compound `NC(=O)c1cccc(-c2cccc(OC(=O)NC3CCCCC3)c2)c1`, the phenotypically active was 0 (inactive).

With `O=C(Nc1cccnc1)c1cc(-c2ccnc(F)c2)ccc1OCc1ccccc1`, the phenotypically active was 0 (inactive).

Take `O=C(O)CCCC[C@@H]1SC[C@@H]2NC(=O)N[C@@H]21` [Biotin]: the phenotypically active was 0 (inactive).

As to `NS(=O)(=O)c1cc2c(cc1Cl)NC(C(Cl)Cl)NS2(=O)=O` (stereo not drawn) [trichlormethiazide], the phenotypically active was 0 (inactive).

Regarding `CCn1c(=O)c2cc(C(N)=O)c(N)nc2n(C2CC2)c1=O`, the phenotypically active was 0 (inactive).

Consider `CCCSc1nc2c(c(=O)n1-c1ccccc1)SCC2`, for which the phenotypically active is 0 (inactive).

Turning to `COc1cc(C#N)ccc1S(=O)(=O)Nc1ccc2c(c1)cc(C)c(=O)n2C`, the phenotypically active is 0 (inactive).

As to `CC(C)(C)NC[C@H](O)COc1nsnc1N1CCOCC1` [timolol], the phenotypically active is 0 (inactive).

As to `CC[N+](CC)(CC)CCC(O)(c1ccccc1)C1CCCCC1` (stereo not drawn) [tridihexethyl], the phenotypically active is 0 (inactive).

In the case of `COC(=O)C1=CO[C@@H](O[C@@H]2O[C@H](CO)[C@@H](O)[C@H](O)[C@H]2O)[C@H]2[C@@H]1C(=O)C[C@@H]2C` [Verbenaline], the phenotypically active is 0 (inactive).

With `Nc1ncnc2c1ncn2[C@H]1O[C@@H](C(=O)N2CCN(CC(=O)Nc3cccc4c3CNC4=O)CC2)[C@H](O)[C@@H]1O`, the phenotypically active is 0 (inactive).

Turning to `COc1ccc2cc(CCC(C)=O)ccc2c1` [nabumetone], the phenotypically active is 0 (inactive).

In the case of `CC(C)c1ccc2oc3nc(N)c(C(=O)O)cc3c(=O)c2c1` [Amlexanox], the phenotypically active is 0 (inactive).

With `O=C(/C=C/N1C[C@H]2C[C@@H]1CN2c1ccccn1)c1ccccc1O`, the phenotypically active is 0 (inactive).

Consider `C#CCN(C)Cc1ccccc1` [pargyline], for which the phenotypically active is 0 (inactive).

`Cc1nc2c(O)cccc2c(=O)[nH]1`: the phenotypically active was 0 (inactive).

As for `CC(C)Cn1c(=O)n(C)c(=O)c2[nH]cnc21`, the phenotypically active is 0 (inactive).

As for `COc1ccccc1OCC(O)CN1CCN(CC(=O)Nc2c(C)cccc2C)CC1` (stereo not drawn) [ranolazine], the phenotypically active is 0 (inactive).

For the compound `COC(=O)c1c(C)cc(OC(=O)c2c(C)cc(O)c(C=O)c2O)c(C)c1O` [Atranorin], the phenotypically active is 0 (inactive).

For the compound `CC(C)NCCCC1(C(N)=O)c2ccccc2-c2ccccc21` [indecainide], the phenotypically active was 0 (inactive).

With `O=C1c2ccccc2C(Cc2ccncc2)(Cc2ccncc2)c2ccccc21`, the phenotypically active was 0 (inactive).

As for `CC1=NN(c2ccc(C(=O)O)cc2)C(=O)/C1=C\c1ccc(-c2cc(C)c(C)cc2[N+](=O)[O-])o1`, the phenotypically active is 0 (inactive).

Take `CCCC(=O)Nc1ncnc2c1ncn2[C@@H]1O[C@@H]2COP(=O)(O)O[C@H]2[C@H]1OC(=O)CCC` [Dibutyryl-cAMP, sodium salt]: the phenotypically active is 0 (inactive).

Take `CCO[C@@H](Cc1ccc(OCCc2ccc(OS(C)(=O)=O)cc2)cc1)C(=O)O` [Tesaglitazar]: the phenotypically active is 0 (inactive).

As to `O=c1[nH]cnc2ccccc12`, the phenotypically active is 0 (inactive).

With `S=P(N1CC1)(N1CC1)N1CC1` [thiotepa], the phenotypically active was 0 (inactive).

Take `C[C@](N)(Cc1ccc(O)c(O)c1)C(=O)O` [methyldopa]: the phenotypically active was 0 (inactive).

With `CC1CCC(C(C)C)C(O)C1` [L-menthol], the phenotypically active is 0 (inactive).

Turning to `CCCCC1=NC2(CCCC2)C(=O)N1Cc1ccc(-c2ccccc2-c2nnn[nH]2)cc1` [irbesartan], the phenotypically active was 0 (inactive).

On to `CC(=O)Oc1ccccc1C(=O)O` [aspirin], for which the phenotypically active is 0 (inactive).

Turning to `CC(C(=O)O)c1ccc(C(=O)c2cccs2)cc1` (stereo not drawn) [suprofen], the phenotypically active was 0 (inactive).

With `FC(F)OC(F)C(F)(F)F` (stereo not drawn) [desflurane], the phenotypically active was 0 (inactive).

As for `CC(C)NCC(O)c1ccc(NS(C)(=O)=O)cc1` (stereo not drawn) [sotalol], the phenotypically active was 0 (inactive).

Consider `COc1ccc(C(C)=O)c(O)c1` [2'-Hydroxy-4'-Methoxyacetophenone], for which the phenotypically active is 0 (inactive).

Take `CC(=O)[C@H]1CC[C@H]2[C@@H]3CCC4=CC(=O)CC[C@]4(C)[C@H]3CC[C@]12C` [progesterone]: the phenotypically active is 0 (inactive).

The subject of a further assay is A549-TP53BP1-CLTA. Described as above. To be noted: treatment time: 24 h. The essentials:
as §1
With `CN1C(=O)CC(C)(c2ccccc2)C1=O` (stereo not drawn) [methsuximide], the phenotypically active was 0 (inactive).

Regarding `O=C(NCCO)c1cc(C(=O)NCCO)cc(C(=O)NCCO)c1`, the phenotypically active was 0 (inactive).

`CO[C@H]1C=CO[C@@]2(C)Oc3c(C)c(O)c4c(O)c(c5c(nc6cc(C)ccn65)c4c3C2=O)NC(=O)C(C)=CC=C[C@H](C)[C@H](O)[C@@H](C)[C@@H](O)[C@@H](C)[C@H](OC(C)=O)[C@@H]1C` [Rifaximin]: the phenotypically active was 0 (inactive).

As to `N#Cc1ccc(C(c2ccc(C#N)cc2)n2cncn2)cc1` [Letrozole], the phenotypically active is 0 (inactive).

Turning to `NC(=O)c1cccc(-c2cccc(OC(=O)NC3CCCCC3)c2)c1`, the phenotypically active was 0 (inactive).

Take `O=C(Nc1cccnc1)c1cc(-c2ccnc(F)c2)ccc1OCc1ccccc1`: the phenotypically active was 0 (inactive).

Take `O=C(O)CCCC[C@@H]1SC[C@@H]2NC(=O)N[C@@H]21` [Biotin]: the phenotypically active is 0 (inactive).

Regarding `NS(=O)(=O)c1cc2c(cc1Cl)NC(C(Cl)Cl)NS2(=O)=O` (stereo not drawn) [trichlormethiazide], the phenotypically active is 0 (inactive).

Take `CCn1c(=O)c2cc(C(N)=O)c(N)nc2n(C2CC2)c1=O`: the phenotypically active was 0 (inactive).

With `CCCSc1nc2c(c(=O)n1-c1ccccc1)SCC2`, the phenotypically active is 0 (inactive).

Take `COc1cc(C#N)ccc1S(=O)(=O)Nc1ccc2c(c1)cc(C)c(=O)n2C`: the phenotypically active is 0 (inactive).

Turning to `CC(C)(C)NC[C@H](O)COc1nsnc1N1CCOCC1` [timolol], the phenotypically active was 0 (inactive).

As for `CC[N+](CC)(CC)CCC(O)(c1ccccc1)C1CCCCC1` (stereo not drawn) [tridihexethyl], the phenotypically active is 0 (inactive).

`COC(=O)C1=CO[C@@H](O[C@@H]2O[C@H](CO)[C@@H](O)[C@H](O)[C@H]2O)[C@H]2[C@@H]1C(=O)C[C@@H]2C` [Verbenaline]: the phenotypically active is 0 (inactive).

Take `Nc1ncnc2c1ncn2[C@H]1O[C@@H](C(=O)N2CCN(CC(=O)Nc3cccc4c3CNC4=O)CC2)[C@H](O)[C@@H]1O`: the phenotypically active was 0 (inactive).

On to `COc1ccc2cc(CCC(C)=O)ccc2c1` [nabumetone], for which the phenotypically active is 0 (inactive).

Take `CC(C)c1ccc2oc3nc(N)c(C(=O)O)cc3c(=O)c2c1` [Amlexanox]: the phenotypically active was 0 (inactive).

With `O=C(/C=C/N1C[C@H]2C[C@@H]1CN2c1ccccn1)c1ccccc1O`, the phenotypically active is 0 (inactive).

With `C#CCN(C)Cc1ccccc1` [pargyline], the phenotypically active was 0 (inactive).

Turning to `Cc1nc2c(O)cccc2c(=O)[nH]1`, the phenotypically active is 0 (inactive).

Turning to `CC(C)Cn1c(=O)n(C)c(=O)c2[nH]cnc21`, the phenotypically active is 0 (inactive).

Turning to `COc1ccccc1OCC(O)CN1CCN(CC(=O)Nc2c(C)cccc2C)CC1` (stereo not drawn) [ranolazine], the phenotypically active is 0 (inactive).

Take `COC(=O)c1c(C)cc(OC(=O)c2c(C)cc(O)c(C=O)c2O)c(C)c1O` [Atranorin]: the phenotypically active is 0 (inactive).

For `CC(C)NCCCC1(C(N)=O)c2ccccc2-c2ccccc21` [indecainide], the phenotypically active was 0 (inactive).

Regarding `O=C1c2ccccc2C(Cc2ccncc2)(Cc2ccncc2)c2ccccc21`, the phenotypically active is 0 (inactive).

Take `CC1=NN(c2ccc(C(=O)O)cc2)C(=O)/C1=C\c1ccc(-c2cc(C)c(C)cc2[N+](=O)[O-])o1`: the phenotypically active is 0 (inactive).

Consider `CCCC(=O)Nc1ncnc2c1ncn2[C@@H]1O[C@@H]2COP(=O)(O)O[C@H]2[C@H]1OC(=O)CCC` [Dibutyryl-cAMP, sodium salt], for which the phenotypically active was 0 (inactive).

`CCO[C@@H](Cc1ccc(OCCc2ccc(OS(C)(=O)=O)cc2)cc1)C(=O)O` [Tesaglitazar]: the phenotypically active is 0 (inactive).

As to `O=c1[nH]cnc2ccccc12`, the phenotypically active was 0 (inactive).

`S=P(N1CC1)(N1CC1)N1CC1` [thiotepa]: the phenotypically active was 0 (inactive).

On to `C[C@](N)(Cc1ccc(O)c(O)c1)C(=O)O` [methyldopa], for which the phenotypically active was 0 (inactive).

With `CC1CCC(C(C)C)C(O)C1` [L-menthol], the phenotypically active was 0 (inactive).

Consider `CCCCC1=NC2(CCCC2)C(=O)N1Cc1ccc(-c2ccccc2-c2nnn[nH]2)cc1` [irbesartan], for which the phenotypically active was 0 (inactive).

As for `CC(=O)Oc1ccccc1C(=O)O` [aspirin], the phenotypically active is 0 (inactive).

`CC(C(=O)O)c1ccc(C(=O)c2cccs2)cc1` (stereo not drawn) [suprofen]: the phenotypically active was 0 (inactive).

On to `FC(F)OC(F)C(F)(F)F` (stereo not drawn) [desflurane], for which the phenotypically active is 0 (inactive).

With `CC(C)NCC(O)c1ccc(NS(C)(=O)=O)cc1` (stereo not drawn) [sotalol], the phenotypically active is 0 (inactive).

Turning to `COc1ccc(C(C)=O)c(O)c1` [2'-Hydroxy-4'-Methoxyacetophenone], the phenotypically active is 0 (inactive).

On to `CC(=O)[C@H]1CC[C@H]2[C@@H]3CCC4=CC(=O)CC[C@]4(C)[C@H]3CC[C@]12C` [progesterone], for which the phenotypically active is 0 (inactive).
